Bioassay records (PubChem)
NPR1 antag: human Npr1 receptor antagonism; Potency, µM (highest dose often 46.3 µM), most hits filed as inhibitors; AID 1347048; HEK293 hNpr1 GloSensor cGMP, ANP-stimulated luminescence; actives 1.6% (n = 76,000); P16066; calls by dose curve; also: nearly all actives have a fitted effect of over 60% in size
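Compound pre-incubated 30 min at room temperature on GloSensor-loaded HEK293 cells stably carrying hNpr1 and the pGS-40F cGMP biosensor. Stimulation uses hNppA at 0.1 nM final; luminescence is taken at baseline and 20 min post-agonist.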
HEK293 tox: HEK 293 cell cytotoxicity; HEK 293 viability, ATP luminescence (CellTiter-Glo), 48-72 h; Potency, µM (series often up to 115 µM), hits mostly inhibitors; actives 6.6% (n = 94,000); AID 1345083; also: nearly all actives have a fitted effect of over 60% in size
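HEK 293 cells seeded at 250 cells/well were exposed to compound for 48 or 72 hr at 37 degree Celsius. Viability taken as ATP content by CellTiter-Glo luminescence.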
Luciferase inh: Photinus pyralis luciferase inhibition; purified P. pyralis luciferase, luminescence, biochemical; Potency, µM (series often up to 115 µM), most hits filed as inhibitors; actives 2.5% (n = 76,000); also: nearly all actives have a fitted effect of over 65% in size
Target sequence (P08659 whole entry, looked up): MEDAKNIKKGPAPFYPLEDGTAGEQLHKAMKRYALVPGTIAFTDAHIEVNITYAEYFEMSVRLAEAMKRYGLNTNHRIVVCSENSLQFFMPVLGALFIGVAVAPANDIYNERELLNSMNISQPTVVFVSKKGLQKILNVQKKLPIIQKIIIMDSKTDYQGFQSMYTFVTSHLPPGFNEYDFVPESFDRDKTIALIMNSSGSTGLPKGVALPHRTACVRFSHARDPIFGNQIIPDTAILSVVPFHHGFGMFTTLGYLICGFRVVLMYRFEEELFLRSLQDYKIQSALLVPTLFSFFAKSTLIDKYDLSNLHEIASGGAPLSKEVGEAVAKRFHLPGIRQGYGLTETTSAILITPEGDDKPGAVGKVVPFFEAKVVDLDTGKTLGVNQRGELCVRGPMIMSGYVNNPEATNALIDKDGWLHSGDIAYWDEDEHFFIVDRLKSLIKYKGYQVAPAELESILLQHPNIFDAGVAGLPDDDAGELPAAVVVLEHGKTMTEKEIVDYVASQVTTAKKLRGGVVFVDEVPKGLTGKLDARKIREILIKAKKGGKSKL
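Luminescence read by CCD imager after adding enzyme (10nM final) to wells holding compound, titrated in qHTS. Substrates 10uM each D-luciferin and ATP; buffer 50mM Tris acetate pH 7.5, 10mM Mg acetate, Tween-20, BSA.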
3T3 cytotox: kills NIH 3T3 cells. NIH 3T3 viability, CellTiter-Glo ATP luminescence, 48-72 h. Potency, µM (titrated, usually from 96.7 µM), most hits filed as inhibitors. actives 4.3% (n = 94,000). AID 1345082; also: nearly all actives have a fitted effect of over 55% in size
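Mouse fibroblast NIH 3T3 cells, 400 per well, received compound via pintool and were incubated for 48 or 72 hr prior to CellTiter-Glo ATP luminescence measurement.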
Npr1 antag conf: hNpr1 antagonism, confirmation assay; HEK293 hNpr1 cGMP GloSensor luminescence, ANP-stimulated; AID 1347044; shares compounds with NPR1 antag; actives 76% (n = 1,400); Potency, µM (series often up to 57.6 µM), hits mostly inhibitors; calls by dose curve; also: nearly all actives have a fitted effect of over 70% in size
NPR2 antag: hNpr2 antagonism, selectivity versus Npr1. shares compounds with NPR1 antag. HEK293 hNpr2 GloSensor cGMP luminescence, CNP-stimulated. Potency, µM (doses to about 57.6 µM), usual class: inhibitors. actives 67% (n = 1,400); calls by dose curve; also: nearly all actives have a fitted effect of over 70% in size
FLuc counter: counter-screen for Npr1 antagonists: firefly luciferase inhibitors; shares compounds with NPR1 antag; purified FLuc enzyme, luminescence, Km substrate; Potency, µM (top dose mostly 57.6 µM), hits mostly inhibitors; actives 0.7% (n = 1,400)
GloSensor ctrl: control cell line activity, Npr1 antagonist counter-screen. shares compounds with NPR1 antag. HEK293 GloSensor cGMP, SNP-stimulated, luminescence. Potency, µM (titrated, usually from 57.6 µM), most hits filed as inhibitors. actives 69% (n = 1,400). AID 1347051; calls by dose curve; also: nearly all actives have a fitted effect of over 70% in size
Numbers stand for hits; i = inactive; ? = inconclusive; nt = no result given. The list is not random: actives were taken first. Their share in the collection is about 11%. Unless noted, calls follow the shape of the dose curve; as a rule, active = well fitted curve in the direction sought with a large enough effect; inconclusive = small, poorly fitted or top-dose-only effect, or another doubt; inactive = no such curve, though single readings can be large; an effect the other way counts as inactive or inconclusive.

SMILES | NPR1 antag | HEK293 tox | Luciferase inh | 3T3 cytotox | Npr1 antag conf | NPR2 antag | FLuc counter | GloSensor ctrl
COc1ccccc1C(=O)N1C[C@@H](CO)[C@H](NC(=O)c2ccccc2)C1 | nt | i | nt | i | nt | nt | nt | nt
COc1ccc(C(=O)Nc2ccc(-c3noc([C@@H]4CCCN4Cc4ccc(OC(F)(F)F)cc4)n3)cn2)cc1 | 11µM | ? | i | ? | 12µM | 11µM | i | 11µM
Cc1cccc(NC(=O)Cn2c(N(C)Cc3ccccc3)nc(C)cc2=O)c1 | 20µM | ? | i | ? | 22µM | 22µM | i | 22µM
Cc1ccc(C(=O)N2CCC(Cc3nc(-c4ccccc4)no3)CC2)s1 | 6.3µM | 32µM | i | ? | 7.7µM | 9.7µM | i | 8.6µM
Cc1ccc(-c2cc(C(=O)NCc3c(C)cc(C)[nH]c3=O)c3c(c2)N(C(C)C)CCO3)cc1 | i | ? | i | ? | nt | nt | nt | nt
Cc1nn(-c2ccccn2)c(C)c1[C@@H]1C=C[C@@H](NC(=O)NC(C)C)C1 | i | i | ? | ? | nt | nt | nt | nt
O=C(NCCOc1ccccc1)c1cnc2n1CCN(Cc1c[nH]c3ccccc13)CC2 | ? | 100µM | i | ? | 31µM | ? | i | 35µM
CNC(=O)c1cccc(NC(=O)c2nc(C(O)c3ccccc3F)oc2C)c1 (centres undefined) | 35µM | 79µM | i | ? | 31µM | 31µM | i | 31µM
N#Cc1cccnc1-c1ccc(C(=O)O)cc1 | nt | i | nt | i | nt | nt | nt | nt
COc1ccc(C(=O)N2CCc3nc(N)nc(N4CCCC4)c3CC2)o1 | i | i | i | i | nt | nt | nt | nt
CC1=C[C@@H](CNS(C)(=O)=O)[C@H](C(C)C)C[C@H]1Cc1nc2ccccc2n1C | 28.2µM | ? | i | ? | 35.3µM | 28µM | i | 31.4µM
O=C(Nc1ccc2c(c1)OCCO2)N1CCC(Cc2nncn2Cc2ccccc2)CC1 | nt | i | nt | i | nt | nt | nt | nt
CNC(=O)c1cc(C)nc2onc(C3CCN(C(=O)c4ccc(OC)cc4)CC3)c12 | nt | i | nt | i | nt | nt | nt | nt
Cc1nc(CN2C(=O)OC3(CCN(Cc4c[nH]c5ccccc45)CC3)C2(C)c2ccccc2)cs1 (centres undefined) | i | ? | i | 20µM | ? | ? | i | i
O=C(c1ccc(F)c(Cl)c1)N1CCN(c2cc(-c3ccccc3)[nH]n2)CC1 | i | ? | i | ? | nt | nt | nt | nt
CCCc1cc(CN(C)c2nc(CCN)nc3sc(C)c(C)c23)[nH]n1 | i | 35.5µM | i | ? | i | ? | i | i
COc1ccc(NC(=O)Cc2c[nH]c3ncc(-c4ccccc4C)cc23)cc1 | 35µM | 79µM | i | ? | 25µM | 18µM | i | 31µM
Cc1ccc(C)c(CN2C(=O)NC3(CCN(C(=O)Cc4cccc(F)c4)CC3)C2=O)c1 | ? | ? | i | ? | ? | ? | i | ?
Fc1cccc(-c2cnc(Nc3cccnc3)c3c2CCO3)c1 | i | ? | i | ? | nt | nt | nt | nt
O=C(c1ccncc1)N1CC2CCC(C1)N2Cc1ccc(-c2ccsc2)cc1 | 2.5µM | ? | i | ? | 6.9µM | 6.9µM | i | 6.1µM
O=C(COc1ccccc1)NC1CCCc2c1[nH]c1ccccc21 (centres undefined) | i | ? | i | ? | nt | nt | nt | nt
COc1ccc(CNC(=O)c2ccc3c(c2)N(C(=O)c2ccc(F)cc2)CC3)cc1OC | 2.24µM | 31.6µM | i | ? | 3.06µM | 3.85µM | i | 3.06µM
Cc1noc(-c2ccc(OC3CN(C(=O)NCc4ccc(F)cc4)C3)cc2)n1 | 13µM | ? | i | ? | 27µM | ? | i | 24µM
Cc1ccc(F)c(C(CC(=O)NCc2ccco2)c2c[nH]c3ccc([N+](=O)[O-])cc23)c1 (centres undefined) | i | 40µM | i | 32µM | ? | ? | i | ?
COc1ccc(C2(C(=O)N3CCC4(CC3)C(OC)CN4c3cccc(F)c3)CC2)cc1 (centres undefined) | 11.2µM | 44.7µM | i | ? | ? | 13.7µM | i | i
SMILES | NPR1 antag | HEK293 tox | Luciferase inh | 3T3 cytotox | Npr1 antag conf | NPR2 antag | FLuc counter | GloSensor ctrl
CC(C)Oc1ccc(C(=O)N2Cc3cnn(Cc4ccc(F)cc4)c3C2)cc1 | ? | ? | i | ? | nt | nt | nt | nt
C=CCN(C)C(=O)CC1COc2ccc(C(=O)N(C)C)cc2N1C (centres undefined) | i | i | i | i | i | i | i | i
COc1ccc(-c2cnc3[nH]cc(CC(=O)Nc4ccc(OC)nc4)c3c2)cc1 | ? | ? | i | ? | ? | ? | i | ?
COc1ccc(C)cc1C(=O)N1CCc2onc(-c3ccccc3F)c2C1 | 14.1µM | 28.2µM | i | i | 24.3µM | 21.7µM | i | 21.7µM
O=C(C[C@H]1NC(=O)c2ccccc2NC1=O)Nc1nc(-c2ccc3c(c2)OCO3)cs1 | i | ? | i | i | nt | nt | nt | nt
CCc1noc(CC2CCOC3(CCN(S(=O)(=O)c4ccc(F)c(F)c4)CC3)C2)n1 (centres undefined) | 10µM | 79.4µM | i | ? | 21.7µM | ? | i | ?
O=C1COc2ccc(N3CCCC3)nc2CN1Cc1ccc(C(F)(F)F)cc1 | ? | 79µM | i | ? | 40µM | ? | i | ?
COc1cccc(CN2CCOC3(CCN([S+](=O)([O-])c4ccccc4)CC3)C2=O)c1 | i | ? | i | ? | nt | nt | nt | nt
O=S(=O)(c1ccc(F)cc1)N1CCOC[C@H](Oc2ccc(C(F)(F)F)cn2)C1 | ? | ? | i | ? | nt | nt | nt | nt
COc1nccnc1-c1cc(NCCN(C)C)nc2[nH]ccc12 | i | i | i | i | nt | nt | nt | nt
CCN(Cc1noc(C2CCC2)n1)C(=O)C(C)Oc1ccc2ccccc2c1 (centres undefined) | 11.2µM | 35.5µM | i | i | 19.3µM | 21.7µM | i | 13.7µM
Cc1ccc(-c2cc3c(=O)n(CCNC(=O)c4ccc(F)cc4)ccn3n2)c(C)c1 | ? | ? | ? | i | nt | nt | nt | nt
COCC(=O)N1CCN(C(=O)c2nc3cccnc3n(C3CC3)c2=O)CC1 | nt | i | nt | i | nt | nt | nt | nt
Cc1ccc(NC(=O)C2CCN(c3cc(C(F)(F)F)ncn3)CC2)cc1Cl | 10µM | ? | i | 17.8µM | 12.2µM | 19.3µM | i | 12.2µM
Cc1ncsc1C(=O)N1CCNc2cnc(Nc3cccc(F)c3)nc2C1 | 14µM | ? | i | ? | 13µM | 18µM | i | 11µM
O=C1Nc2ccccc2OCC12CCN(Cc1ccc(C(F)(F)F)cc1)CC2 | 11µM | ? | i | i | 24µM | 24µM | i | 24µM
Cc1cc(=O)n(CC(=O)Nc2ccc(C)c(C)c2)c(N(C)Cc2ccccc2)n1 | ? | ? | i | ? | nt | nt | nt | nt
